To fix the notation:
B1: PhoQ; a variant is named by its letters at X, in order, P23837 (parent)
chain: MKKLLRLFFPLSLRVRFLLATAAVVLVLSLAYGMVALIGYSVSFDKTTFRLLRGESNLFYTLAKWENNKLHVELPENIDKQSPTMTLIYDENGQLLWAQRDVPWLMKMIQPDWLKSNGFHEIEADVNDTSLLLSGDHSIQQQLQEVREDDDDAEMTHSVAVNVYPATSRMPKLTIVVVDTIPVELKSSYMVWSWFIYVLSANLLLVIPLLWVAAWWSLRPIEALAKEVRELEEHNRELLNPATTRELTSLVRNLNRLLKSERERYDKYRTTLTDLTHSLKTPLXXLQXXLRSLRSEKMSVSDAEPVMLEQISRISQQIGYYLHRASMRGGTLLSRELHPVAPLLDNLTSALNKVYQRKGVNISLDISPEISFVGEQNDFVEVMGNVLDNACKYCLEFVEISARQTDEHLYIVVEDDGPGIPLSKREVIFDRGQRVDTLRPGQGVGLAVAREITEQYEGKIVAGESMLGGARMEVIFGRQHSAPKDE

This note sets out measurements from a collection of fitness landscapes (doi:10.1126/science.1257360).

The full ranking holds about 140,000 sequences; the median of “enrichment ratio after two sorts for PhoP signalling” is about 0, and the highest 2% start at about 11. Many of the other results were omitted from the sample, so the highest values are more common in it than they were. Where only a bound is given, the exact number is not on record here.

The variants in the assay derive from B1. In words: enrichment ratio after two sorts for PhoP signalling (ratio (wild type AVST 3.29)); higher = more functional. As to conditions: with PhoP (E. coli).
For the variant AVIL, the enrichment ratio stood at 1.98.

Turning to LGEK, the enrichment ratio is not above 0.25. For DFEL, the enrichment ratio was not above 0.25.

With FLSP, the enrichment ratio is not above 0.25. For RASH the value was not above 0.25. For CITL, the enrichment ratio is not above 0.25.

In the case of NGTL, the enrichment ratio was not above 0.25. For GGTL the value was 5.81.

In the case of CFTL, the enrichment ratio was 15.7. For CMTL the value was not above 0.25; for TGTL, 13.5; for FIIG, not above 0.25. For YFRE the value was not above 0.25; for NHLE, not above 0.25; for YALE, 14.7. The result for YELE reads 13.8. In the case of MKLE, the enrichment ratio was not above 0.25. The result for HKLE reads not above 0.25; that for FTLE, 5.91. As to AILE, the enrichment ratio came to 2.65.

Consider KALE, for which the enrichment ratio is not above 0.25.

On to YEVE, for which the enrichment ratio was not above 0.25. The result for AHLE reads 12.9; that for QPLE, not above 0.25; that for TKLE, 12.7.

Take PLTV: the enrichment ratio is not above 0.25. The result for YFSG reads not above 0.25; that for RYRE, not above 0.25. The result for SNND reads not above 0.25; that for GKDT, not above 0.25.

Take PQNK: the enrichment ratio is not above 0.25.

As for KRMQ, the enrichment ratio was not above 0.25.

Turning to ADMG, the enrichment ratio was not above 0.25. For MTHV the value was not above 0.25; for MEMW, not above 0.25. Take AIMG: the enrichment ratio worked out at 6.65.

Regarding AKMG, the enrichment ratio is 18.6.

As to KKMS, the enrichment ratio was not above 0.25.

Turning to MKMS, the enrichment ratio was not above 0.25. The result for MEMV reads 14.8. The result for MKMV reads not above 0.25; that for YYHV, not above 0.25. For MEHV, the enrichment ratio worked out at 14.3. The result for MEMS reads 63.4. For VCGT the value was not above 0.25; for VPIR, not above 0.25.

Consider IAQH, for which the enrichment ratio is not above 0.25. For SNQM the value was 9.41; for RNTT, not above 0.25. For NFHF the value was not above 0.25; for RATT, not above 0.25; for RPPR, not above 0.25. For QKLG the value was not above 0.25; for PTLR, not above 0.25.

For the variant NSHF, the enrichment ratio is not above 0.25.

For MEMG, the enrichment ratio was determined as 12.8. The result for VEKK reads not above 0.25; that for MEVG, 4.29. The result for VEMV reads 27.4. The result for VEMG reads 6.39; that for MKMG, not above 0.25; that for LQGT, not above 0.25. RYHM: the enrichment ratio is not above 0.25. The result for FHIH reads not above 0.25; that for PDKA, not above 0.25. Regarding SVGW, the enrichment ratio was determined as 14.4.

In the case of SCGW, the enrichment ratio turned out to be 20.5. The result for SIGW reads 11.7; that for KYGW, not above 0.25. The result for SQGW reads not above 0.25; that for SVGD, not above 0.25.

In the case of SRGW, the enrichment ratio was 2.5.

As to SVHW, the enrichment ratio is not above 0.25. Take SYGW: the enrichment ratio is not above 0.25. For TMAH, the enrichment ratio was 1.31.

For the variant NNEC, the enrichment ratio is not above 0.25. The result for VWTE reads not above 0.25.

As to RHES, the enrichment ratio is not above 0.25.

IKSM: the enrichment ratio is not above 0.25. The result for WYNQ reads not above 0.25; that for MFWL, not above 0.25. Take TATM: the enrichment ratio worked out at 27. Turning to TAEM, the enrichment ratio is 25.7.

IAEM: the enrichment ratio is not above 0.25.

For LQEM, the enrichment ratio is not above 0.25.

In the case of TAGE, the enrichment ratio is not above 0.25.

For TANE, the enrichment ratio worked out at 18.3.

As for KAAM, the enrichment ratio is not above 0.25.

Take TARM: the enrichment ratio is not above 0.25. For YATM the value was not above 0.25.

In the case of TATI, the enrichment ratio stood at 5.19.

Regarding KANE, the enrichment ratio was not above 0.25. For TAAM, the enrichment ratio was determined as 13.6. For LGLR the value was not above 0.25. The result for IPIH reads not above 0.25. The result for IDYN reads not above 0.25; that for LPTD, not above 0.25. Regarding HEFY, the enrichment ratio is not above 0.25. For DTSM the value was not above 0.25; for YANM, 0.317. As for TAPM, the enrichment ratio was not above 0.25.

As to TANK, the enrichment ratio was not above 0.25. For TANL the value was 10; for KAGL, not above 0.25; for KANM, not above 0.25. The result for TAWM reads 9.41; that for NAGL, not above 0.25. The result for TANS reads 11.9; that for TACK, 11.6. For TAGL, the enrichment ratio was determined as 12.4. For TANM the value was 19.5.

With ERPF, the enrichment ratio is not above 0.25. For TCLM, the enrichment ratio was 1.01. The result for EGYT reads not above 0.25.

As for LDPK, the enrichment ratio is not above 0.25. In the case of DMWR, the enrichment ratio is not above 0.25. The result for EPFH reads not above 0.25.

Take QHGK: the enrichment ratio is not above 0.25. For DCLA the value was not above 0.25. For YSEC the value was not above 0.25. For KACM the value was not above 0.25; for TAGD, 9.3; for NAWE, not above 0.25. Consider KAWE, for which the enrichment ratio was not above 0.25.

Turning to TAGM, the enrichment ratio was determined as 13.2.

On to NWCM, for which the enrichment ratio was not above 0.25. For TACM the value was 12.4; for YANA, not above 0.25. With TAWE, the enrichment ratio was determined as 24.5. The result for TAVM reads 2.01; that for KANA, not above 0.25; that for TANA, 15.9. Regarding QGRI, the enrichment ratio is not above 0.25.

As for SQSD, the enrichment ratio was not above 0.25. For AVQG the value was not above 0.25; for ICYL, not above 0.25; for MLLM, 7.62.

For DQQR, the enrichment ratio is not above 0.25. The result for KFML reads not above 0.25. With GDAW, the enrichment ratio was not above 0.25. Regarding HFFI, the enrichment ratio is not above 0.25. For RKHF the value was not above 0.25.

For WQPT, the enrichment ratio is not above 0.25. Consider CISQ, for which the enrichment ratio came out at 55.8.

For the variant RISQ, the enrichment ratio is not above 0.25.

On to VLSQ, for which the enrichment ratio was not above 0.25.

With ADSQ, the enrichment ratio is not above 0.25. For ALSK the value was 2.03; for NISQ, not above 0.25. With AKSQ, the enrichment ratio came to 20.1. For YTSQ, the enrichment ratio is not above 0.25.

ALSQ: the enrichment ratio was determined as 16.2. Turning to AHSQ, the enrichment ratio was not above 0.25.

TTSQ: the enrichment ratio came to 16.8. For KQSQ the value was not above 0.25; for TLEP, not above 0.25; for DVCT, not above 0.25.
